# Test results: PubChem BioAssay (NCI)
# The panel holds about 83,000 compounds, 20% with a hit somewhere; the sample as a whole holds those more often.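 Activity criterion: percent growth below 10, measured after cells in 96-well plates were exposed to a single compound concentration for 48 hours.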 A number with no mark means an inactive call. The source made the active and inactive calls.
# System: T-47D breast
# Assay: NCI-60 one-dose screen, 48 h (100 = growth as untreated, 0 = no growth, -100 = all killed)
# Conditions: 10 µM
row,Compound,growth
1,COc1ccc(-c2nc(-c3nc4ccc(Cl)cc4[nH]3)c3ccccn23)cc1,64.7%
2,O=C(O)c1ccc(P(=O)(O)O)c([N+](=O)[O-])c1,104%
3,COc1ccc2c(c1)N(CCO)C1=C(C(=O)OC1)C2c1ccc(OC)c(OC)c1 (centres undefined),45.5%
4,CC(=O)O[C@]1(C)CC[C@H]2[C@H](CNCCc3ccc(Cl)cc3)C(=O)O[C@@H]2C2=C(C)C(=O)C[C@H]21,92.3%
5,COc1ccc(Cl)cc1-n1nnc(-c2nc3ccccc3[nH]2)c1N,67.5%
6,O=C1/C(=C\c2ccc(F)cc2)CN(C(=O)c2ccccc2)C/C1=C\c1ccc(F)cc1,57%
7,CCC(=O)N1C/C(=C/c2ccc(Cl)cc2)C(=O)/C(=C/c2ccc(Cl)cc2)C1,26%
8,COc1cc(C2CC(c3ccc(Nc4ccnc5cc(Cl)ccc45)cc3)=NN2c2ccc(Cl)cc2)cc(OC)c1OC (centres undefined),41.3%
9,COc1cc(NC(=O)CCSc2nc3ccc(C)cc3c(=O)n2Cc2ccccc2)cc(OC)c1OC,65.6%
10,COc1cc(Nc2ncnc(Nc3ccc4c(n3)NC(=O)C(C)(C)O4)n2)cc(OC)c1OC,34.5%
11,C[C@@H]1C=C2C(=O)O[C@@H]3CC[C@H](C1)[C@]23O,26.3%
12,N#CCCN1C/C(=C/c2ccc(Cl)cc2)C(=O)/C(=C/c2ccc(Cl)cc2)C1,8.7% (active)
13,Cc1[nH]nc2c1C(c1cnn(C)c1)C(C#N)=C(N)O2 (centres undefined),96.4%
14,O=C(Nc1nc2ccc(F)cc2s1)c1cc(-c2ccc(F)cc2)n2nc(-c3ccccc3)cc2n1,75.2%
15,COc1ccc(-c2nc(-c3nc4cc(Cl)c(Cl)cc4[nH]3)c3ccccn23)cc1,66.5%
16,Cc1ccc(CC#N)cc1C,98.4%
17,O=C1/C(=C\c2ccc(Cl)cc2)CN(C(=S)Nc2ccccc2)C/C1=C\c1ccc(Cl)cc1,-2.82% (active)
18,C#Cc1ccc(-n2c(/C=C/c3ccc4ccccc4n3)nc3ncccc3c2=O)cc1,-51.9% (active)
19,N#CCCN1C/C(=C/c2ccccc2)C(=O)/C(=C/c2ccccc2)C1,68%
20,CCC(=O)N1C/C(=C/c2ccc(OC)cc2)C(=O)/C(=C/c2ccc(OC)cc2)C1,57%

row,Compound,growth
1,Cc1ccc(C)c(C(O)(c2cc(C)ccc2C)C2(O)CCCCC2)c1,72.5%
2,O=C1/C(=C\c2ccc(F)cc2)CN(C(=O)c2ccc([N+](=O)[O-])cc2)C/C1=C\c1ccc(F)cc1,64.5%
3,CC(=O)OCc1cc(-c2nc3ccccc3[nH]c2=O)nn1-c1ccc(Cl)cc1,92.7%
4,O=C1/C(=C\c2ccc(Cl)cc2)CN(C(=O)c2ccccc2)C/C1=C\c1ccc(Cl)cc1,67.2%
5,CC(C)(C)c1cc(Br)cc(C(C)(C)C)c1O,99.8%
6,C#Cc1ccc(-n2c(/C=C/c3ccc(C(F)(F)F)cc3)nc3ncccc3c2=O)cc1,35.4%
7,CC/C(=C(/c1ccc(OCCN(C)C)cc1)c1ccc(OC(=O)CCCCC(=O)c2c(C)[nH]c(/C=C3\N=C(c4ccc[nH]4)C=C3OC)c2C)cc1)c1ccccc1,25.2%
8,CSc1nn(-c2ccccc2)c2ncnc(Oc3ccccc3)c12,87.7%
9,COc1cc(/C=C\c2cc(OC)c(OC)c(OC)c2)cc(NS(=O)(=O)c2ccc(Cl)cc2)c1OC,55.3%
10,COc1ccc(/C=C2/CN(CCC#N)C/C(=C\c3ccc(OC)cc3)C2=O)cc1,39.4%
11,c1ccc(CP(Cc2ccccc2)c2ccccc2)cc1,116%
12,COc1ccc(-c2nc(-c3nc4cc(Cl)c(F)cc4[nH]3)c3ccccn23)cc1,39.7%
13,Cc1nc2ccccc2c(N)c1-c1cc(C)c2c(C)nc3ccccc3c2n1,-20.4% (active)
14,CC1(C)CCC(=NNC(N)=S)CC1,95.2%
15,Nc1nc(Nc2ccccc2)n[nH]1,91.7%
16,CCOC(=O)N1C/C(=C/c2ccc(OC)cc2)C(=O)/C(=C/c2ccc(OC)cc2)C1,43.7%
17,CC(=O)n1c(-c2ccc(Cl)c(Cl)c2)cn(-c2ccc(Cl)cc2)c1=O,-47.1% (active)
18,N=C(N)c1ccc(-c2ccc(-c3ccco3)o2)cc1,58.7%
19,COc1ccc(/C=C/C(C)=N/OCC(=O)O)cc1,93.5%
